High-throughput results deposited in PubChem BioAssay by Broad Institute.
The list is a sample of the results.
aSyn 5UTR act – Activators via SNCA 5'UTR binding, MLPCN. alpha-synuclein 5'UTR reporter, activators screen. AID 1814. activity score, % (tested at 7.5 µM), hits read low. 7.1% of 300,000 active; in the data active means activity score below about -60%
Of the large screens only hits and unclear results are named; the others gave an inactive call.

CC1CCCN(C(=O)CSc2cnc3ccccc3n2)C1 (stereo not drawn)	aSyn 5UTR act -154
CCOC(=O)c1cc(-c2ccccc2)nn1Cc1cc(C)no1	aSyn 5UTR act -81
COc1ccc(C(=O)Nc2cccc3c2CCCC3)cc1	aSyn 5UTR act -132
C=CCOC(=O)c1[nH]c2c(c1C)C(=O)CC(c1ccco1)C2 (stereo not drawn)	none
CCNC(=S)NNC(=O)c1cc(-c2cccc(OCC)c2)nc2ccccc12	aSyn 5UTR act -89.0
CCOC(=O)NC1(Nc2ccc(C)cc2)Oc2ccccc2O1	aSyn 5UTR act -100
Cc1cc2nc(-c3cccc(NC(=O)c4ccc(Br)o4)c3)oc2cc1C	aSyn 5UTR act -77.1
COc1ccc(C2=NNC(c3cc(Cl)cc4c3OCOC4)C2)c(O)c1 (stereo not drawn)	aSyn 5UTR act -73
CCN(CC)c1ccc(/C=N/N2CCOCC2)cc1	aSyn 5UTR act -151.5
CCCc1ccc(Oc2cc(Cl)nc(N)n2)cc1	aSyn 5UTR act -149.3
CC(=O)c1ccc(-c2nnc(CCC(=O)N3CCCC(C(=O)CC(C)C)C3)o2)s1 (stereo not drawn)	aSyn 5UTR act -157.2
CS(=O)(=O)N1CCc2cc(C(=O)Nc3ccc(Cl)cc3)ccc21	aSyn 5UTR act -138
O=C(COc1ccc2oc(-c3ccccc3)cc(=O)c2c1)NCc1ccco1	aSyn 5UTR act -127
O=C(Nc1ccc2c(c1)OCO2)N1CCCc2ccccc21	aSyn 5UTR act -103
COc1ccc(NS(=O)(=O)c2ccc(N3CCCC3)c(NC(=S)Nc3cccc(C)c3C)c2)cc1	aSyn 5UTR act -132
O=C(Nc1ccc2c(c1)nc1n2CCOC1)C1CCCCC1	aSyn 5UTR act -105.7
Nc1ccccc1N=Nc1ccccc1N	aSyn 5UTR act -222
Cc1ccc(NC(=S)Nc2ccc(Br)cc2)cc1	aSyn 5UTR act -85.8
CC(C)Sc1nnc(NC(=O)c2ccco2)s1	aSyn 5UTR act -64
Cc1ccc2nc(NC(=O)C3CCCN(S(=O)(=O)c4cnc[nH]4)C3)sc2c1 (stereo not drawn)	aSyn 5UTR act -128
Cc1cccc2c1-c1sc(C(=O)Nc3nccs3)cc1CO2	aSyn 5UTR act -213
Oc1[nH]c2ccccc2c1C=Nc1ccc2c(c1)OCO2	aSyn 5UTR act -285
C=CCn1c(=O)c2ccccc2n2c(SCc3nc4ccccc4s3)nnc12	aSyn 5UTR act -97
CCCCN(CC)CCCNC(=O)c1cc2c(=O)n(CC)c3ccccc3c2s1	aSyn 5UTR act -321
O=C(NC(=S)Nc1ccccc1F)C1CCCCC1	aSyn 5UTR act -88
CC(Cc1cccs1)NC(=O)Nc1ccc(Cl)cc1 (stereo not drawn)	aSyn 5UTR act -220.9
CC1(C)CC(=O)c2cnc(N3CCc4ccccc43)nc2C1	aSyn 5UTR act -118
O=[N+]([O-])c1ccc(-c2nc(=S)c3c(o2)CCCC3)cc1	aSyn 5UTR act -106.0
Cc1ccc2c(CNCc3ccco3)cc(=O)oc2c1	aSyn 5UTR act -64.9
Cc1cc(C(=O)Nc2ccc(Cl)cc2)c(C)n1-c1ccccc1	none
CC1SCC(NC(=O)c2ccc(Cl)cc2)CS1 (stereo not drawn)	aSyn 5UTR act -111
Cc1cc(C(=O)N/N=C2\CC(=O)c3ccccc32)c(C)n1-c1ccccc1	aSyn 5UTR act -112
O=C(N/N=C/c1cccnc1)c1cccs1	aSyn 5UTR act -81.5
Cc1ccnc2nc(NC(=O)c3ccco3)nn12	aSyn 5UTR act -80.8
CCc1ccc(Nc2nnc(SCC(=O)Nc3sccc3C(N)=O)s2)cc1	aSyn 5UTR act -86
CN1C(=O)NC(c2cccc(O)c2)C(C(=O)c2cccs2)C1(O)C(F)(F)F (stereo not drawn)	aSyn 5UTR act -139
CCCN1CCC(=O)N([C@H](CSc2ccc(OC)cc2)CC(C)C)CC1	aSyn 5UTR act -113.5
CN(C)S(=O)(=O)c1ccc(C(=O)NCCOc2ccccc2)cc1	aSyn 5UTR act -106
COc1ccc2c(c1OC)c(=O)n1c3ccc(OC(C)C(=O)NCCN4CCOCC4)cc3c3ccnc2c31 (stereo not drawn)	aSyn 5UTR act -65
O=C(CCNc1ccc(Cl)cc1)c1cccs1	aSyn 5UTR act -89
COC(=O)C1C(=O)c2c([nH]c(C(=O)OC3CCCC3)c2C)CC1C (stereo not drawn)	aSyn 5UTR act -131.3
C(=N\Nc1nc(-c2ccccc2)cs1)/c1cccnc1	aSyn 5UTR act -339
Oc1ccccc1-c1nnc(-c2ccc(C(F)(F)F)cc2)o1	aSyn 5UTR act -126.2
CC(=O)n1nc(-c2ccccc2)nc1NCc1ccc(N(C)C)cc1	aSyn 5UTR act -131.5
COC(c1ccccc1)c1nnc(CCC(=O)N(C)CCOc2ccccc2)o1 (stereo not drawn)	aSyn 5UTR act -83
COc1ccc(-c2cc(C(=O)NC3CCCC3)no2)cc1	aSyn 5UTR act -121
CCCOc1ccc(CNC(=O)Cc2cccs2)cc1	aSyn 5UTR act -97.6
O=c1[nH]c2ccccc2nc1-c1ccc(Cl)cc1	aSyn 5UTR act -72
Cc1ccc(-n2c(N)c(C(=O)Nc3c(C)n(C)n(-c4ccccc4)c3=O)c3nc4ccccc4nc32)cc1C	none
Cc1nn(-c2nc3ccccc3s2)c(C)c1Oc1ccccc1O	aSyn 5UTR act -77
COC(=O)c1ccc(/C=C/c2ccc3cccc(OC)c3n2)cc1	aSyn 5UTR act -97
CN1CCN(Cn2cc(/C=C/C(=O)c3ccccc3)c3ccccc32)CC1	aSyn 5UTR act -312
CCn1c(=S)[nH]c2scc(-c3cccs3)c2c1=O	aSyn 5UTR act -72
COc1cccc(/C=N/Nc2ncnc3c2ncn3Cc2ccccc2)c1O	none
COC1=C(Nc2ccccc2)C(=O)c2ccccc2C1=O	aSyn 5UTR act -73.4
Cc1ccc(Cl)c(N/C=C/C(=O)c2ccccc2)c1	aSyn 5UTR act -144
COC(=O)c1ccn(Cc2ccccc2Cl)n1	aSyn 5UTR act -105.9
Cc1ccc(S(=O)(=O)n2nc(-c3ccco3)nc2SCc2ccccc2)cc1	aSyn 5UTR act -74
Cc1ccc(C(=O)/C=C/Nc2ccc([N+](=O)[O-])cc2Br)cc1	aSyn 5UTR act -124
O=c1c(O)c(-c2cccs2)oc2ccc(Cl)cc12	aSyn 5UTR act -75
N/C(=N\OC(=O)C12CC3CC(CC(C3)C1)C2)c1ccccc1	aSyn 5UTR act -134
Cn1nnnc1SCC(=O)c1ccc2c(c1)OCCO2	aSyn 5UTR act -66.8
Cc1cc(NC(=O)c2ccc3c(c2)OCCO3)no1	none
CC1CCN(c2ccc3c(c2)S(=O)(=O)c2ccccc2C3=O)CC1	aSyn 5UTR act -140
O=C(NCc1ccccn1)Nc1ccc(Cl)cc1Cl	aSyn 5UTR act -97.0
COc1cc(NC(=O)c2cccc(Br)c2)nc(OC)n1	aSyn 5UTR act -105
CCC(C)(C)NC(=O)/C=C/c1cnc2ccccc2n1	aSyn 5UTR act -121.6
O=C(N/N=C/c1ccc(Br)s1)c1ccc([N+](=O)[O-])cc1	none
Nc1c(-c2ccccc2)cnn1-c1cccc([N+](=O)[O-])c1	aSyn 5UTR act -92
Cc1ccc(/C=N/Nc2ncc(Cl)cc2Cl)s1	aSyn 5UTR act -147.8
CCOC(=O)c1c(C)[nH]c(C=O)c1Cc1cccc(Cl)c1	none
Cc1nc2sc(-c3ccccc3)nn2c(=O)c1Br	aSyn 5UTR act -78
CCC(=NCCc1c(C)[nH]c2ccc(C)cc12)C1=C(O)CC(c2ccccc2)CC1=O (stereo not drawn)	none
Cn1c(=O)n(C)c2cc(NC(=O)CCl)ccc21	aSyn 5UTR act -180
O=C(Nc1cccnc1)c1ccc(N2CCCC2)c([N+](=O)[O-])c1	aSyn 5UTR act -87.1
Cc1ccc(O)c(-c2cc(-c3ccccc3F)[nH]n2)c1	aSyn 5UTR act -115
CCOc1ccc(Nc2cc(C)nc(-n3nc(C)cc3C)n2)cc1	none
CCCCCCCCC[n+]1cccc2c3ccccc3ccc21	none
O=C(COC(=O)/C=C/c1ccccc1[N+](=O)[O-])Nc1ccc(OCc2ccccc2)cc1	aSyn 5UTR act -121.9
COc1ccc(OCc2cc(C(=O)N(C)C(C)c3ccon3)no2)c(Cl)c1 (stereo not drawn)	aSyn 5UTR act -114.8
COc1ccccc1CNC(=O)CSc1ccccc1	aSyn 5UTR act -100
